Data from the GenesisPotency data set.
The whole screen tested about 290,000 compounds, of which about 3,000 (1%) were called active. No stated cut-off is given here; in the data, active means inhibition mostly above about 36% (no sharp cut-off); inactive means mostly below about 34%. This excerpt belongs to a sample that is enriched for actives.

What follows are compounds tested against T1, Nucleotide-binding oligomerization domain-containing protein 1, Homo sapiens (UniProt Q9Y239) (assay: NOD1 signaling inhibitors, primary screen, cell-based, luminescence, uHTS (AID 1578)).
T1 sequence (whole entry): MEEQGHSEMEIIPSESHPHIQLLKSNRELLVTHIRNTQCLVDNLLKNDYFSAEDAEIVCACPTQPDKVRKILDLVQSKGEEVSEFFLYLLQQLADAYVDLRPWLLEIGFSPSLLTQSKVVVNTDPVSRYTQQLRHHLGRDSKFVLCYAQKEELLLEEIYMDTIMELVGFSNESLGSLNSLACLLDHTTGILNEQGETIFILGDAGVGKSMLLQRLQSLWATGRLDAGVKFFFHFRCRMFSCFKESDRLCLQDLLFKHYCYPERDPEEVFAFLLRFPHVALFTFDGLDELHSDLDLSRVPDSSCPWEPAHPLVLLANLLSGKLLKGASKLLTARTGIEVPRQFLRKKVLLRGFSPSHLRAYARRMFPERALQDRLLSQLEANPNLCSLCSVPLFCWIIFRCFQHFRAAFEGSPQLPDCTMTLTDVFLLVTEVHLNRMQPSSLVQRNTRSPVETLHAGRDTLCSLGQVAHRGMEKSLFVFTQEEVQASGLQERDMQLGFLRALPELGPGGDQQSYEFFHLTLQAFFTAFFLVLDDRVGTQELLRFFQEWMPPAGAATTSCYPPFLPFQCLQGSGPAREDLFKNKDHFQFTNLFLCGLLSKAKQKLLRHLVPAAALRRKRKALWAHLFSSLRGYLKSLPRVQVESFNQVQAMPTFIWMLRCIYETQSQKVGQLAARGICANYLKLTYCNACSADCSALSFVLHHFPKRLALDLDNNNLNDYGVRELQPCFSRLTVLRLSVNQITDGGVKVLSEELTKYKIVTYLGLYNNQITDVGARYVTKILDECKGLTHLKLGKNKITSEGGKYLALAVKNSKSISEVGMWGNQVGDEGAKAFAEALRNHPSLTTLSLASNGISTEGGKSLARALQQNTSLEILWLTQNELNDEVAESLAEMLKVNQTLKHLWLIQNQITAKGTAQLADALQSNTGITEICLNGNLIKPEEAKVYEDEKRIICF

outcome, active:
COc1ccc(C)cc1NC(=O)CSc1ccc(-c2ccccn2)nn1
O=C(NC1CCCCC1)C(c1cccnc1)N(C(=O)CCl)c1ccc(F)cc1 (configuration not stated)
COc1ccc(-c2cc(C(F)(F)F)nc(S(C)(=O)=O)n2)cc1
c1csc(C2=Nn3c(nnc3-c3ccncc3)SC2)c1
C/C(=N\NC(=O)c1ccccc1Cl)c1ccccn1
CN(CC1CCCO1)S(=O)(=O)c1ccc(C(=O)Nc2nc3cc4c(cc3s2)OCO4)cc1 (configuration not stated)
Cc1cc(C(=O)CCl)c(C)n1CCc1ccc(F)cc1
O=[N+]([O-])c1cc(Cl)c(O)c2ncccc12
N#Cc1cccc(NC(=O)COC(=O)c2ccccc2C(=O)c2ccc(Cl)c([N+](=O)[O-])c2)c1
COc1cc(/C=C2\SC(=N)N(c3ccc(F)cc3)C2=O)ccc1O
COc1ccc2sc3c(=O)[nH]c4ccccc4c3c2c1
Cc1ccccc1NC(=O)/C=C/c1ccc([N+](=O)[O-])s1
CCc1ccc(N(CC)c2ncnc3nc[nH]c23)cc1
Cn1c2c(c(=O)n(C)c1=O)C(C(F)(F)F)(C(F)(F)F)N=C(c1ccc(Cl)cc1)N2
O=C(NCc1cccnc1)/C(=C/c1ccc(-c2ccc(Cl)cc2)o1)S(=O)(=O)c1ccccc1
O=C(CCl)N(c1ccccc1)c1ccccc1
COc1cccc(-n2nnnc2S(C)(=O)=O)c1
CC(C)(C)C(=O)Nc1ccc(NC(=O)c2ccco2)nc1
O=C(N/N=C/c1ccc([N+](=O)[O-])s1)c1ccccc1Br
COc1cc(C(=O)N/N=C(\c2ccccc2)c2ccccn2)cc(OC)c1OC
O=c1c(Cl)c(Cl)cnn1Cc1nnc(-c2ccccc2Br)o1
O=[N+]([O-])c1ccc(NC(=S)NCc2ccc(F)cc2)cc1
Cc1cc(N2CCOCC2)c2c(N)c(Br)cc(C)c2n1
Cl.O=[N+]([O-])c1ccc2ncnc(N3CCN(Cc4ccc5c(c4)OCO5)CC3)c2c1
CC1=C(C(=O)OCc2ccc3c(c2)OCO3)C(c2ccc(O)c([N+](=O)[O-])c2)NC(=O)N1 (configuration not stated)
CC(=O)c1cccc(NS(=O)(=O)c2ccc(-c3cnc(C4CC4)o3)cc2)c1
Cn1c(SC2=CS(=O)(=O)c3ccccc32)nc2ccccc21
Cc1[nH]c2ccccc2c1C(=O)CCl
O=C(NCc1cccnc1)/C(=C\c1ccc(-c2cccc(Cl)c2)o1)S(=O)(=O)c1ccccc1
S=C(NCCc1ccccc1)Nc1cccc2cnccc12
O=c1c2cc(Br)ccc2nc(-c2cccc(C(F)(F)F)c2)n1O
Cc1ccc(N(Cc2cc(=O)[nH]c3ccccc23)C(=O)CCl)cc1
CCc1nnc(NC(=O)c2ccc(Cl)c(S(=O)(=O)N3CCc4ccccc43)c2)s1
O=C(COc1ccc(Br)cc1Cl)NC(=S)N1CCc2ccccc21
Cc1ccc(N=c2oc3cc(O)ccc3cc2C(N)=O)cc1
O=C(C1CCC(CNS(=O)(=O)c2cccs2)CC1)N1CCN(c2ccc(Cl)cc2)CC1 (configuration not stated)
Nc1ncnc(N2CCc3ccccc32)c1[N+](=O)[O-]
CC[C@@]1(O)C(=O)OCc2c1cc1n(c2=O)Cc2cc3c(N)cccc3nc2-1
Cn1c(=O)c(C#N)c(-c2ccc(F)cc2)c2cc(C(=O)c3cc(Cl)cc(Cl)c3O)cnc21
Cc1ccc(C)c(OCC(=O)Nc2nc3ccc([N+](=O)[O-])cc3s2)c1C
Cn1c(-c2ccccc2)c(C(=O)CCl)c2ccccc21
Cc1cc(Nc2nc3ccccc3nc2Cl)n(-c2ccc([N+](=O)[O-])cc2)n1
Cc1[nH]c(=O)c(C(=O)/C=C/c2ccccc2F)c2c1CCCC2
OCCCNc1ncnc2scc(-c3ccc(Cl)cc3)c12
Cn1nc([N+](=O)[O-])nc1Sc1cccc2cccnc12
O=C(c1ccccc1)c1nn(-c2ccc(Cl)cc2)c(=O)cc1C(F)(F)F
c1ccc(CCc2nn3c(-c4ccncc4)nnc3s2)cc1
Cn1c2ccccc2c(=O)c2c(=O)n(C3CCCCC3)c(-c3ccco3)nc21
O=C(OCn1ncc(Cl)c(Cl)c1=O)c1ccccc1Cl
O=C(NC1CCCCC1)c1sc(=S)n2c1[nH]c(=O)c1ccccc12
NC(=S)N/N=C\c1c(OCc2ccccc2Cl)ccc2ccccc12
CCOC(=O)c1csc(Nc2nc3ccc(F)cc3s2)n1
CCOC(=O)C1=C(C)N=c2s/c(=C/c3cccc([N+](=O)[O-])c3O)c(=O)n2C1c1ccccc1 (configuration not stated)
O=C(c1cnc(N2CCN(c3ccccn3)CC2)c2ccccc12)N1CCN(c2cccc(Cl)c2)CC1
CC(C)(C)C1CCC2(CC1)C(C#N)=C(SCC(=O)Nc1ccccc1)NC(=O)C2C#N (configuration not stated)
Cc1ccc(-n2nc3c(=O)n(C(C)C(=O)NCCCc4ccccc4)nc(C)c3c2C)cc1 (configuration not stated)
CC(=O)c1c(C)[nH]c(C(=O)COC(=O)c2cccc(S(=O)(=O)N(C)c3ccccc3)c2)c1C
O=C(Sc1cccc2cccnc12)c1ccccc1Br
CC1CCCCN1S(=O)(=O)c1ccc(C(=O)Nc2nnc(-c3ccccc3Cl)o2)cc1 (configuration not stated)
COCC1CCN(C(=O)c2cc(COc3cccc4cnccc34)on2)CC1
Cc1csc2ncnc(N3CCN(C(=O)Nc4ccc(OC(F)(F)F)cc4)CC3)c12
C/C(=N\NC(=O)C(c1ccccc1)c1ccccc1)c1ccccn1
COc1ccc(C2C(O)C(c3c[nH]c4ccccc34)=NN2C(=O)CCl)cc1 (configuration not stated)
O=[N+]([O-])c1ccc(Oc2ccc(F)cc2)c2ccncc12
Cc1ccc(S(=O)(=O)Nc2cccc3cccnc23)cc1
Cc1ccc(-c2csc(NC(=O)c3ccc4c(=O)n5c(nc4c3)CCCCC5)n2)cc1
CN(C)c1ccnc2sc(C(N)=O)c(N)c12
COc1cccc(NC(=O)CN(C)CC(=O)Nc2ccc(C)c([N+](=O)[O-])c2)c1
Br.CCCCCCCCCn1c2c(c(=N)c3c1CCC3)CCC2
COc1cc(Nc2nc3ccccc3nc2NS(=O)(=O)c2ccc([N+](=O)[O-])cc2)cc(OC)c1OC
CCOC(=O)c1sc(NC(=O)CSc2nc3c(cc2C#N)CCCCCC3)c(C#N)c1C
S=C(Nc1ccc(Cl)c(Cl)c1)NC1CCCCC1
COc1cccc(-c2coc3c(C)c4oc(=O)c(CCC(=O)O)c(C)c4cc23)c1
COc1cccc(C(=O)c2sc(NC(C)C)nc2N)c1
Cc1ccc(-n2c(-c3ccc(Br)cc3)c[n+]3c2CCc2ccc4cccnc4c2-3)cc1.[Br-]
O=C(c1cc(COc2cccc3cnccc23)on1)N1CCCC(CCCO)C1 (configuration not stated)
CCOC(=O)c1c(-c2ccccc2)oc2cc(Br)c(O)c(C=O)c12
O=C(Nc1ccc(Cl)c(Cl)c1)Nc1ccccc1NS(=O)(=O)c1cccs1
Cc1ccc(C(=O)CN2C(=O)c3ccccc3S2(=O)=O)cc1
O=C(Nc1ccccc1C(=O)O)c1cc(S(=O)(=O)Nc2ccccc2)ccc1Cl
Cc1ccc(-c2noc(CCCC(=O)NC3CCCCC3)n2)cc1
Cc1ccc(-c2nn(-c3ccccc3)cc2/C=N/NC(=O)c2ccc(Br)o2)cc1
CC(=O)N1CCCc2cc(S(=O)(=O)N3CCCC(C(=O)N4CCN(c5cc(C)ccc5C)CC4)C3)ccc21 (configuration not stated)
C=CCN(CC=C)C(=S)NC(=O)c1ccc(-c2ccccc2)cc1
CNc1nc(-c2ccc3c(c2)CCN3S(=O)(=O)c2ccccc2)c(C)s1
COc1cccc(NC(=O)Nc2nc(-c3ccc(OC)c(OC)c3)cs2)c1
Cc1nn(-c2ccccc2)c(Cl)c1C(=O)N1CCN(c2ncnc3c2cnn3-c2ccccc2)CC1
O=C(Nc1nnc(SCc2c(Cl)cccc2Cl)s1)c1cccc([N+](=O)[O-])c1
O=C(CSc1n[nH]c(-c2ccccn2)n1)Nc1ccc(Cl)cc1
CCn1nc(C)c(NC(=O)/C=C/c2ccc(OC)c(COc3ccc(Br)cc3)c2)c1C
Cc1cc(-c2ccc(C)c(S(=O)(=O)N3CCN(c4ccc(F)cc4)CC3)c2)on1
COc1ccc2c(C#N)c3ccccn3c2c1
COc1ccc(C(=O)N/N=C(\C)c2ccccn2)cc1OC
Br.CCCCCCCCn1ccc(=N)cc1
COc1ccc2cc3c(N)nn(C(=O)c4ccccc4Cl)c3nc2c1
COc1ccc2cc3c(N)nn(C(=O)c4cccc([N+](=O)[O-])c4)c3nc2c1
O=C(Nc1nc(-c2ccccc2)cs1)c1ccc2c(=O)n3c(nc2c1)CCCCC3
Cc1cc2c(NCc3ccccc3)ncnc2s1.Cl
COc1cc(OC)c(N(C)S(=O)(=O)c2cccc(C(=O)OCC(=O)c3c[nH]c4ccccc34)c2)cc1Cl
Cc1[nH]c(=O)c(C(=O)/C=C/c2ccccc2)c2c1CCCC2
O=c1c2ccccc2nc(/C=C/c2cc(Br)ccc2O)n1CCCO
Cc1ccc(Cc2cnc(N3C(=N)SC(C)C3=O)s2)cc1 (configuration not stated)
CC1=CC(C)(C)Nc2ccc(OC(=O)CN3C(=O)C4CCCCC4C3=O)cc21 (configuration not stated)
COc1ccc2[nH]c(=O)c3c(c2c1)OC(C)(C)C=C3
COCCn1c(C)cc(C(=O)COc2ccc(C)nc2[N+](=O)[O-])c1C
CCCCN(C)S(=O)(=O)c1ccc(C(=O)Nc2nnc(-c3cccs3)o2)cc1
COc1ccc(-c2cncnc2-c2ccc(OC)cc2O)cc1
COC(=O)c1ccc2c(c1)C(C)(C)C(/C=C/c1ccc(O)cc1)=[N+]2C.[I-]
CCOC(=O)/C=C/S(=O)(=O)c1ccc(NC(C)=O)cc1
Cc1cnc(NC(=O)C2CC(=O)N(c3cccc(Cl)c3)C2)s1 (configuration not stated)
CCCc1nnc(NC(=O)c2nc(S(=O)(=O)Cc3cccc(C)c3)ncc2Cl)s1
CCCc1ccc(-c2c(C)sc(NC(=O)c3ccnn3C)c2C#N)cc1
